Screen size: about 220,000 compounds; about 1,600 (0.73%) were called active.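 How the source made its calls: active means mean inhibition across duplicate retests at 20 µM reaching about 50% (limit read from the data); inactive means the rest, inconclusive results apart.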 The entries come from a sample that favours actives as a whole.

The target in this experiment is Runt-related transcription factor 1 (Homo sapiens) + Core-binding factor subunit beta (Homo sapiens) (UniProt Q01196+Q13951). As to the kind of experiment: inhibitors of RUNX1 Runt–CBFb-SMMHC binding, primary screen, biochemical, FRET, Cerulean-Runt, Venus-CBFb-SMMHC, uHTS (AID 1434).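 Further: 0% = DMSO wells and 100% = wells with excess untagged CBFb-SMMHC; inhibitors lower the FRET ratio by blocking Runt binding to CBFb-SMMHC.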 As to conditions: Cerulean-Runt/Venus-CBFb-SMMHC FRET ratio 530/480, 1 h, at 20 µM, stronger effect = higher value.
Sequence of Runt-related transcription factor 1 (Homo sapiens) + Core-binding factor subunit beta (Homo sapiens) (Q01196 whole entry, looked up): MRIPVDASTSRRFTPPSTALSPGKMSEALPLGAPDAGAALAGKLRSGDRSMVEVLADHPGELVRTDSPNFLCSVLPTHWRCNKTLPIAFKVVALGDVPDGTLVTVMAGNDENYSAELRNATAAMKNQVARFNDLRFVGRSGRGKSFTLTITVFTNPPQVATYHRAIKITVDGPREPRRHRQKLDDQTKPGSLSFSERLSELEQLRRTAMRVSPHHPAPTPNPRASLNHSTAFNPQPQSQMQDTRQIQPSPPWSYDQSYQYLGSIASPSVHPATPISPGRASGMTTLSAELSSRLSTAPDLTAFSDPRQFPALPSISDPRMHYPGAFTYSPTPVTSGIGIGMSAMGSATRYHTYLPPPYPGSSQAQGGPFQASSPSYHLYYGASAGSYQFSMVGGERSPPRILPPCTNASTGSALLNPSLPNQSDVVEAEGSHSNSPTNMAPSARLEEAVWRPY
Sequence of Runt-related transcription factor 1 (Homo sapiens) + Core-binding factor subunit beta (Homo sapiens) (Q13951 whole entry, looked up): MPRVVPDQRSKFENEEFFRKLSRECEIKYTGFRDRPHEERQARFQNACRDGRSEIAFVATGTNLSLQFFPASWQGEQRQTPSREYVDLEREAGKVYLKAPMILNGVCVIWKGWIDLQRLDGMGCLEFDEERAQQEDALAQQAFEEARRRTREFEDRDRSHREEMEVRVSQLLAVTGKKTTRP

Turning to `CCOc1cccc(=NC2CCCCC2)c2c(C)[nH]c(C)c12`, the inhibition was -11% (inactive).

With `CCOC(=O)c1c(N)n(Cc2ccccc2)c2nc3ccccc3nc12`, the inhibition was 97.2% (active). The inhibition (retest duplicate average) came out at 128%.

`C/C=C/CC1(CC)C(=O)NC(=S)NC1=O`: the inhibition is -3.2% (inactive).

With `CCOC(=O)c1c(N)n(CCN2CCOCC2)c2nc3ccccc3nc12`, the inhibition was 69.9% (active). Further, under “retest duplicate average”, the inhibition came out at 73.1%.

With `COc1cc(OC)cc(C2(C#N)CCN(C)CC2)c1`, the inhibition was -1.4% (inactive).

As for `CC1(C)C(c2ccccc2)=NC(c2cccnc2)=[N+]1[O-]`, the inhibition was -6.5% (inactive).

Turning to `O=C(OCCN1CCOCC1)C1(c2ccccc2)CCCC1`, the inhibition is -5.6% (inactive).

With `CCOC(=O)C1(CCc2ccccc2)CCN(Cc2ccco2)CC1`, the inhibition was -5.4% (inactive).

For `CC/C(=N\NC(=O)c1ccccc1O)c1c(O)n(Cc2ccccc2)c(=O)[nH]c1=O`, the inhibition is -0.6% (inactive).

`COc1cc(Cn2c(N)c(C(=O)NCc3ccco3)c3nc4ccccc4nc32)cc(OC)c1OC`: the inhibition was 34.2% (inactive).

As usually defined, the inhibition is the drop in the measured response relative to a control, in per cent.

The values above are taken from PubChem BioAssay AID1434 (Sanford-Burnham Center for Chemical Genomics, 2008).
